The source made the active and inactive calls. Rule for the calls: active = hit-call score of the fitted dose curve at least 0.9, where 1 is the maximum; inactive = score below 0.9.
How the values were obtained:
[1] = ATG_CRE_CIS: Attagene CIS-FACTORIAL HepG2 Assay for human cAMP Responsive Element (CRE) binding protein 3 (AID 2282926); conditions: HepG2 CRE cis-reporter, Attagene multiplexed mRNA; actives raise or lower the signal
Outline: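 Human liver HepG2, transient MRTU transfection, 24 h compound exposure. Total RNA → oligo(dT) RT → PCR → 6-FAM primer extension → HpaI cut → CE. Activity called both directions vs DMSO.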

[2] = target: CCAAT/enhancer-binding protein beta (Homo sapiens) (UniProt P17676); test: ATG_C_EBP_CIS: Attagene CIS-FACTORIAL HepG2 Assay for human CCAAT/Enhancer Binding Protein (C/EBP) beta (AID 2282927); conditions: HepG2 Attagene cis-factorial transcription factor reporter; actives raise or lower the signal
CCAAT/enhancer-binding protein beta (Homo sapiens), sequence (P17676 whole entry, looked up, the tested form may be a part): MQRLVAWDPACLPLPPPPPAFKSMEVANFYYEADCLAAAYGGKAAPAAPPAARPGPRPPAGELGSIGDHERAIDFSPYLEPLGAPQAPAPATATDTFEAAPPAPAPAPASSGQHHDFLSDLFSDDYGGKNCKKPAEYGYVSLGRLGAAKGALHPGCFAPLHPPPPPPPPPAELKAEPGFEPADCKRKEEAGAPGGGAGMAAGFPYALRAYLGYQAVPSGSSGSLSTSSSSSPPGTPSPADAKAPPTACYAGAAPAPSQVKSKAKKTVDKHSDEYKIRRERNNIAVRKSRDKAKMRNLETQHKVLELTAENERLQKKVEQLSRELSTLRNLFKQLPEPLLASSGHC
Outline: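 Chemical-treated HepG2 cells (24 h) bearing cis-regulated reporter constructs were processed for total RNA, then reverse transcription, PCR amplification, fluorescent primer extension and fragment analysis; gain- and loss-of-signal were fitted against DMSO.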

[3] = ATG_CMV_CIS: Attagene CIS-FACTORIAL HepG2 Assay for human CMV (Internal Marker) (AID 2282928); conditions: HepG2 CMV promoter reporter, transcription factor profiling; actives raise or lower the signal;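 note: endpoint acts as a background internal control marker rather than a target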
Outline: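 HepG2 cells transiently transfected with multiple cis-regulated reporter units; 24 h compound exposure. Reporter mRNA quantified by RT-PCR, 6-FAM primer-extension labeling, HpaI digestion and capillary electrophoresis; bidirectional fitting against DMSO baseline.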

[4] = ATG_DR4_LXR_CIS: Attagene CIS-FACTORIAL HepG2 Assay for human Liver X Receptor (LXR), DR4 submotif (AID 2282929); conditions: HepG2 Attagene DR4 cis-reporter, mRNA transcription; actives raise or lower the signal
Outline: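 Measures endogenous transcription factor activity via a DR4-driven reporter transcript in human HepG2 cells. Compounds incubated 24 h; mRNA quantified by RT-PCR and capillary electrophoresis, analysed as gain or loss of signal versus DMSO.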

[5] = target: Aryl hydrocarbon receptor (Homo sapiens) (UniProt P35869); test: ATG_Ahr_CIS: Attagene CIS-FACTORIAL HepG2 Assay for human Aryl Hydrocarbon Receptor (Ahr) (AID 2282930); conditions: HepG2 AhR cis-factorial reporter transcription; actives raise or lower the signal
Aryl hydrocarbon receptor (Homo sapiens), sequence (P35869 whole entry, looked up): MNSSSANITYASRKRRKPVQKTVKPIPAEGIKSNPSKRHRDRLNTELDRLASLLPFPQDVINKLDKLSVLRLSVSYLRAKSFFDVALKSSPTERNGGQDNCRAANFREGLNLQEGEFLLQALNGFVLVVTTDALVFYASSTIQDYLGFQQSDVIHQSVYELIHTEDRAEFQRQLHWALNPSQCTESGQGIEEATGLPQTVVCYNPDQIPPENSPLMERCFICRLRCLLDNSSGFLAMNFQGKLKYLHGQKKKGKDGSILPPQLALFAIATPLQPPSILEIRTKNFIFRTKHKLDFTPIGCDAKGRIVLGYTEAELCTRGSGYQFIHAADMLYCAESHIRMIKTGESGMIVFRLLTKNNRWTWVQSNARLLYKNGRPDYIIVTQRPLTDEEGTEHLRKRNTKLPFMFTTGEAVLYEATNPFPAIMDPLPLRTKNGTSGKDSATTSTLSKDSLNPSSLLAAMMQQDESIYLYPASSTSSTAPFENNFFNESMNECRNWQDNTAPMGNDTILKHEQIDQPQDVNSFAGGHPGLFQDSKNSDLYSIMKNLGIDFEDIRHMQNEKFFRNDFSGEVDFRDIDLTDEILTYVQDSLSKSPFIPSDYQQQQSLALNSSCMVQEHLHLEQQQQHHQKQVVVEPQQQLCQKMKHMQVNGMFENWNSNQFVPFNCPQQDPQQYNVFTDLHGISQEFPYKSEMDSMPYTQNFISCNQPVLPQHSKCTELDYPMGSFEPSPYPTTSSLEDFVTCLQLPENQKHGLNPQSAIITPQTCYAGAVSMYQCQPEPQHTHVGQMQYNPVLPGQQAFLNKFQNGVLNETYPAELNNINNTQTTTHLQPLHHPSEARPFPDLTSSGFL
Outline: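 Following 24 h of chemical dosing, transfected HepG2 liver cells with cis-driven reporter units were lysed for RNA; reporter mRNA was quantified via RT-PCR and capillary electrophoresis, and responses fitted bidirectionally from DMSO.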

[6] = ATG_AP_1_CIS: Attagene CIS-FACTORIAL HepG2 Assay for human Activator Protein 1 (AP-1) (AID 2282931); conditions: HepG2 Attagene cis-factorial AP-1 reporter mRNA; actives raise or lower the signal
Outline: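 Bidirectional concentration-response fitting against DMSO controls. Underlying signal: reporter mRNA from cis-promoter constructs in transiently transfected HepG2, measured after 24 h by RT-PCR and capillary electrophoresis.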

[7] = ATG_AP_2_CIS: Attagene CIS-FACTORIAL HepG2 Assay for human Activator Protein 2 (AP-2) (AID 2282932); conditions: HepG2 AP-2 cis-reporter, Attagene transcription factor profiling; actives raise or lower the signal
Outline: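 Bidirectional curve fitting against DMSO was applied to reporter mRNA signals from HepG2 cells 24 h after dosing. Cis-promoter reporter units, transiently transfected, were read by RT-PCR plus capillary electrophoresis.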

[8] = ATG_BRE_CIS: Attagene CIS-FACTORIAL HepG2 Assay for human Bone Morphogenetic Protein (BMP) Response Element (BRE) (AID 2282933); conditions: HepG2 BMP response element reporter, Attagene transcription factor profiling; actives raise or lower the signal
Outline: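 HepG2 cells transiently transfected with CIS reporter units (endogenous TF activity, BMP response element), dosed 24 h. Reporter mRNA quantified by RT-PCR, fluorescent labelling and capillary electrophoresis; bidirectional fit vs DMSO baseline.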

[9] = target: Retinoic acid receptor alpha (Homo sapiens) (UniProt P10276); test: ATG_DR5_RAR_CIS: Attagene CIS-FACTORIAL HepG2 Assay for human Retinoic Acid Receptor Alpha (RARE), DR5 submotif (AID 2282934); conditions: HepG2 Attagene cis-factorial RARE DR5 reporter, mRNA; actives raise or lower the signal
Retinoic acid receptor alpha (Homo sapiens), sequence (P10276 whole entry, looked up): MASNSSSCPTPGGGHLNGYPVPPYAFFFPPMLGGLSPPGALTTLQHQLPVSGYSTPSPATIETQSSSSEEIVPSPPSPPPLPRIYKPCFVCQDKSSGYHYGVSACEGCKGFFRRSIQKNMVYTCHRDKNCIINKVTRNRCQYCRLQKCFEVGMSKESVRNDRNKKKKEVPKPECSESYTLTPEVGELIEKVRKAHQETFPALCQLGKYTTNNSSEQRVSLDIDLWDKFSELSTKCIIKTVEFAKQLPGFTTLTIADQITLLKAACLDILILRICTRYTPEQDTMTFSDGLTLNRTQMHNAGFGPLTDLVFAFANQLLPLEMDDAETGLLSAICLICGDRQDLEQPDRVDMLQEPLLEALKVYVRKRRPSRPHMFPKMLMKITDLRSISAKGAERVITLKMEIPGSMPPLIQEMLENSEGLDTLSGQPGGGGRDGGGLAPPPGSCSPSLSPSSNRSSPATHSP
Outline: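 Transfected HepG2 reporter cells are exposed to chemicals for 24 h. Then RNA is extracted and the DR5 element reporter transcript is measured by RT-PCR and capillary electrophoresis, with bidirectional curve fitting relative to DMSO.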

[10] = target: Transcription factor E2F1 (Homo sapiens) (UniProt Q01094); test: ATG_E2F_CIS: Attagene CIS-FACTORIAL HepG2 Assay for human E2F Transcription Factor 1 (AID 2282935); conditions: HepG2 Attagene cis-reporter, E2F reporter RNA transcripts; actives raise or lower the signal
Transcription factor E2F1 (Homo sapiens), sequence (Q01094 whole entry, looked up): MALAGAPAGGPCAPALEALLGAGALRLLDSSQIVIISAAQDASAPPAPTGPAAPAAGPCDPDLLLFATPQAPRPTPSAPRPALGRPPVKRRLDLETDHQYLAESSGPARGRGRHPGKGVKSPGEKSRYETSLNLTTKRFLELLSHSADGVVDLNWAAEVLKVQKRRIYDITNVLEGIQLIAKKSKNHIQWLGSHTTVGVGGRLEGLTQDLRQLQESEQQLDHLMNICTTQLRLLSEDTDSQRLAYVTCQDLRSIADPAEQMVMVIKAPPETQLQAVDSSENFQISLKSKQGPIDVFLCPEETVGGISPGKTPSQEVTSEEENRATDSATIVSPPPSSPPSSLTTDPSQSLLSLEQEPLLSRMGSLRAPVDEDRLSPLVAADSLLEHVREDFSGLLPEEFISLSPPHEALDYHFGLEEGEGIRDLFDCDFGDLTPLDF
Outline: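 Multiplexed cis-reporter assay: HepG2, transient transfection, 24 h dosing, mRNA quantitation by labeled RT-PCR and CE.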

[11] = ATG_E_Box_CIS: Attagene CIS-FACTORIAL HepG2 Assay for human Enhancer Box (E-box) (AID 2282936); conditions: HepG2 E-box cis-reporter transcription, actives raise or lower the signal
Outline: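 Multiplexed CIS reporter system in transiently transfected HepG2 cells measures native transcription factor activity. Reporter RNA after 24 h exposure is profiled by RT-PCR-capillary electrophoresis.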

[12] = ATG_M_61_CIS: Attagene CIS-FACTORIAL HepG2 Assay for M61 Transcription Factor (Internal Marker) (AID 2282937); conditions: HepG2 Attagene CIS-FACTORIAL M61 internal marker reporter; actives raise or lower the signal
Outline: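 Fluorescence from labelled cDNA fragments, separated by capillary electrophoresis, quantifies reporter induction. HepG2 cells bearing transiently transfected cis-promoter MRTUs were incubated with test chemical for 24 h; DMSO defined baseline for gain/loss fitting.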

[13] = ATG_EGR_CIS: Attagene CIS-FACTORIAL HepG2 Assay for human Early Growth Response 1 (EGR1) (AID 2282938); conditions: HepG2 Attagene CIS-FACTORIAL EGR reporter mRNA; actives raise or lower the signal
Outline: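 Cell-based multiplex transcription assay: HepG2 carrying transfected cis-element reporter units, 24 h chemical treatment. Fluorescence from capillary electrophoresis of RT-PCR products gives mRNA levels; fitting is bidirectional relative to DMSO.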

[14] = ATG_M_19_CIS: Attagene CIS-FACTORIAL HepG2 Assay for M19 Transcription Factor (Internal Marker) (AID 2282939); conditions: HepG2 Attagene CIS-FACTORIAL M19 internal marker reporter; actives raise or lower the signal
Outline: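 HepG2 cells transiently transfected with cis-regulated multiplexed reporter units, dosed 24 h. Reporter mRNA quantified by RT-PCR and capillary electrophoresis; internal background marker fitted bidirectionally versus DMSO.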

[15] = ATG_ERE_CIS: Attagene CIS-FACTORIAL HepG2 Assay for Estrogen Response Element (ERE) (AID 2282940); conditions: HepG2 ERE cis-reporter, Attagene RNA transcript; actives raise or lower the signal
Outline: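 HepG2 cells transiently transfected with multiplexed cis-element reporter units, measuring endogenous transcription factor activity; ERE reporter mRNA quantified after 24 h exposure by RT-PCR, fluorescent labelling, HpaI digestion and capillary electrophoresis. Bidirectional change versus DMSO.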

[16] = ATG_Ets_CIS: Attagene CIS-FACTORIAL HepG2 Assay for human Erythroblast Transformation Specific (ETS) (AID 2282941); conditions: HepG2 ETS cis-reporter transcription, actives raise or lower the signal
Outline: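 HepG2 cells transiently transfected with cis-promoter reporter transcription units were dosed for 24 h; reporter mRNA was measured by RT-PCR, 6-FAM primer extension, HpaI digestion and capillary electrophoresis, with bidirectional fitting against DMSO baseline.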

[17] = target: Hepatocyte nuclear factor 3-beta (Homo sapiens) (UniProt Q9Y261); test: ATG_FoxA2_CIS: Attagene CIS-FACTORIAL HepG2 Assay for human Forkhead box A2 (FOXA2) (AID 2282942); conditions: HepG2 cis-reporter transcription factor activity, 24 h; actives raise or lower the signal
Hepatocyte nuclear factor 3-beta (Homo sapiens), sequence (Q9Y261 whole entry, looked up): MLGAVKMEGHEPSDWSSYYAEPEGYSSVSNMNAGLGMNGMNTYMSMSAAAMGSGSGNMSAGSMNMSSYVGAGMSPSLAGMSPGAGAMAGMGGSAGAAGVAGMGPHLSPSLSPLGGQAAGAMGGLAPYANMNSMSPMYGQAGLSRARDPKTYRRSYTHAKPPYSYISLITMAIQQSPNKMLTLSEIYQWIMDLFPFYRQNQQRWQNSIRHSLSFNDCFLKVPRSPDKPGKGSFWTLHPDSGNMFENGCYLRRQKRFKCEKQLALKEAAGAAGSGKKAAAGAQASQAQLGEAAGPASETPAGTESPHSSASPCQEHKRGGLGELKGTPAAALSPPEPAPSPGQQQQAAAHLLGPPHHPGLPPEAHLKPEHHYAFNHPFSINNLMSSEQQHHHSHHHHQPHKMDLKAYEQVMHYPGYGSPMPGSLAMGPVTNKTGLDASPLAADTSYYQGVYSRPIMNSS
Outline: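 In transiently transfected human HepG2 cells, promoter-driven reporter mRNA levels after 24 h chemical exposure are determined via RT-PCR with capillary electrophoresis. DMSO serves as baseline for bidirectional fitting.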

[18] = ATG_FoxO_CIS: Attagene CIS-FACTORIAL HepG2 Assay for human Forkhead box O (FoxO) (AID 2282943); conditions: HepG2 Attagene cis-reporter, FoxO element, mRNA; actives raise or lower the signal
Outline: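 24 h chemical exposure, HepG2 with transient cis-MRTU transfection. RNA extraction, oligo(dT) RT, reporter-specific PCR, primer-extension labelling, HpaI digestion, CE fragment analysis; bidirectional fit, DMSO baseline.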

[19] = ATG_GATA_CIS: Attagene CIS-FACTORIAL HepG2 Assay for human GATA Binding Protein (AID 2282944); conditions: HepG2 GATA cis-element reporter, Attagene multiplex mRNA; actives raise or lower the signal
Outline: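 HepG2 cells transiently transfected with multiplexed cis-element reporter units measure endogenous GATA activity; after 24 h compound exposure, reporter mRNA quantified by RT-PCR and capillary electrophoresis. Changes fitted in both directions vs DMSO.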

[20] = ATG_GLI_CIS: Attagene CIS-FACTORIAL HepG2 Assay for human Zinc Finger Protein GLI1 (AID 2282945); conditions: HepG2, Attagene cis-factorial reporter mRNA, GLI element; actives raise or lower the signal
Outline: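 HepG2 cells transiently transfected with cis-promoter multiplexed reporter units report endogenous transcription factor activity. After 24 h chemical exposure, reporter mRNA was quantified by RT-PCR, 6-FAM labelling, HpaI digestion and capillary electrophoresis, with bidirectional fitting against DMSO.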

Measured: AC50

O=S(=O)(Oc1ccc(Cl)cc1Cl)c1ccccc1
active: [3] 46.7 µM | [4] 48.8 µM | [8] 61.4 µM | [15] 7.97 µM
not listed: [20]
inactive: all other assays above

O=c1c2ccccc2nnn1CCl
inactive: all assays above

Cc1ccc(OC(=O)CC(C)C)cc1
inactive: all assays above

COC(=O)C1=C(C)NC(C)=C(C(=O)OCC(C)C)C1c1ccccc1[N+](=O)[O-] (centres undefined)
active: [11] 18.6 µM
inactive: all other assays above

O=S(=O)(O)c1cc(S(=O)(=O)O)c2ccc3c(S(=O)(=O)O)cc(S(=O)(=O)O)c4ccc1c2c43
inactive: all assays above

CCCc1ccc(OC)cc1
inactive: all assays above

CCOC(=O)c1ccc(N(C)C)cc1
active: [5] 44.4 µM
inactive: all other assays above

Source: PubChem BioAssay (EPA / NIEHS)
